The record followed here is PubChem BioAssay (NCATS).

Structures are written as SMILES. Records with an inconclusive call do not appear. Active and inactive are the calls of the source. Unless noted, calls follow the shape of the dose curve; as a rule, active = well fitted curve in the direction sought with a large enough effect; inconclusive = small, poorly fitted or top-dose-only effect, or another doubt; inactive = no such curve, though single readings can be large; an effect the other way counts as inactive or inconclusive. Residues, ends and D or L forms follow the SMILES beside them. *: point of attachment. Cbz = O=C(OCc1ccccc1)*

Assay [1] addresses Voltage-gated inwardly rectifying potassium channel KCNH2 (Homo sapiens) (UniProt Q12809). The experiment in a line: qHTS Assay for Small Molecule Inhibitors of the Human hERG Channel Activity (AID 588834).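 Also: lower thallium flux fluorescence means stronger hERG block; nearly all actives have a fitted effect of over 50% in size.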 Also: potency is read from the fitted curve at half-maximal effect. The method in brief: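 Blockade is seen as reduced FluxOR thallium-flux fluorescence in U2OS cells expressing hERG from a BacMam construct, in Opti-MEM with 2% FCS. Concentration-response data fitted to the Hill equation for AC50.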
(In qHTS, concentration-response curves come from the screen itself.)

Assay [2] addresses Glutaminase kidney isoform, mitochondrial (Homo sapiens) (UniProt O94925). The assay can be described thus: qHTS for Inhibitors of Glutaminase (GLS): LOPAC Validation (AID 624146). Also: nearly all actives have a fitted effect of over 60% in size. Also: potency is read from the fitted curve at half-maximal effect. The method in brief:
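hKGA; 45 mM KH2PO4 pH 8.2 + 0.02% Tween-20; cpd via pin tool; 1 mM Gln soln; GluOx/HRP/Amplex Red; RT 30 min; fluor. t0 & final.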

Assay [3] in a line: qHTS of Trypanosoma Brucei Inhibitors: LOPAC Validation (AID 624147). Also: 0% is about no effect. The essentials:
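Screened from lowest to highest concentration, compounds were pinned into TbPYK/substrate mixtures, and ADP (130 uM final) was added. Plates sat at room temperature for 45 min prior to Kinase-Glo Plus detection by luminescence.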

Assay [4] addresses Glucagon-like peptide 1 receptor (Homo sapiens) (UniProt P43220). The experiment in a line: qHTS of GLP-1 Receptor Agonists: LOPAC Validation (AID 624148).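 Also: luminescence from a luciferase reporter switched on by cAMP; 0% is about no effect; higher luminescence signal means agonism.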 The method in brief:
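Agonism scored as increased luciferase luminescence driven by cAMP in HEK293 clones carrying GLP-1R. Cells settled 12 hours, received compound for 4-6 hr at 37 deg C, 5% CO2, and were read after 12 min detection reagent at RT.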

Assay [5] is described as follows: qHTS of Nrf2 Activators: LOPAC Validation (AID 624149). Also: potency is read from the fitted curve at half-maximal effect. The essentials: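 Luminescence read-out of ARE-luciferase activation: AREc32_Fluc cells treated with compounds for 24 hr at 37 deg C, then lysed with Steady-Glo for 30 min at room temperature before reading.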
A short description of assay [6]: HTS Assay for Allosteric Antagonists of the Human D2 Dopamine Receptor: Hit Validation in HTRF (AID 624455).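 Also: stable D1 dopamine receptor cell line scored for blocking the D1 response; % is scaled to controls: 0 for no effect and ±100 for the full control effect.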 The method in brief:
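First, antagonism was screened by calcium flux in a force-coupled, inducible Hek293 Trex D2 line challenged with EC80 dopamine. Hits then went into an HTRF assay in cells stably expressing D1, testing inhibition of the D1 response.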
(In general: Time-resolved FRET reads energy transfer from a long-lived donor to a nearby acceptor.)

Assay [7] deals with Peroxisome proliferator-activated receptor gamma (Homo sapiens) (UniProt P37231). The experiment in a line: qHTS assay for small molecule antagonists of peroxisome proliferator-activated receptor gamma signaling (AID 588537; active = well fitted inhibition curve with a large enough effect in the signal ratio, with a control signal flat, not every such curve was filed as active; the % refers to the signal ratio;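 also: reporter cells co-stimulated with 50 nM rosiglitazone agonist during compound treatment; % of control where 0% means no effect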). The method in brief: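 Antagonist mode, beta-lactamase reporter in HEK293; charcoal/dextran FBS 1%; 3000 cells/well, 37 C 6-6.5 h; cpd titration + rosiglitazone 50 nM final, 16 h 37 C; CCF4, 2 h RT; 460/530 nm; Hill fit → IC50, efficacy.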
Peroxisome proliferator-activated receptor gamma (Homo sapiens), sequence (P37231 whole entry, looked up): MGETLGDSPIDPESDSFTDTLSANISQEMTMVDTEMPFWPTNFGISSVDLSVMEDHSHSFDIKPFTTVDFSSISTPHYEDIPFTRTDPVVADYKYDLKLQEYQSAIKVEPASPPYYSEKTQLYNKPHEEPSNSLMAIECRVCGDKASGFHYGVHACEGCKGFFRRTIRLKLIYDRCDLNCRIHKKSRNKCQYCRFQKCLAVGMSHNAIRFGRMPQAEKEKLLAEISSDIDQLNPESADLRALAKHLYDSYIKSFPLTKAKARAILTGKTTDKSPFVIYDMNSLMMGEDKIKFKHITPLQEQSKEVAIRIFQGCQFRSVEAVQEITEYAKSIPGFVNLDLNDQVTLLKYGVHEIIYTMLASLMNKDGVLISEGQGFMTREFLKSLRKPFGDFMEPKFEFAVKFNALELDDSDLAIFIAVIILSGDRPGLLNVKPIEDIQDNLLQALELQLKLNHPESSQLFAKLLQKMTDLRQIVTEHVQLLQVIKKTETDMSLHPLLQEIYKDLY

For assay [8], the target named is Vitamin D3 receptor (Homo sapiens) (UniProt P11473). The experiment in a line: qHTS assay for small molecule antagonists of vitamin D receptor signaling (AID 588541; calls by dose curve;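 also: receptor activated by calcitriol during compound treatment; series mostly up to about 77 µM; % is scaled to controls: 0 for no effect and ±100 for the full control effect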). The essentials: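 Antagonist-mode beta-lactamase reporter assay: HEK293T VDR-UAS-bla cells were exposed to titrated compound alongside 1-alpha,25-dihydroxyvitamin D3 at 3 nM final for 16 h. Values were normalized to the 50 nM agonist control and DMSO basal, with IC50 and efficacy from Hill equation fits.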
Vitamin D3 receptor (Homo sapiens), sequence (P11473 whole entry, looked up): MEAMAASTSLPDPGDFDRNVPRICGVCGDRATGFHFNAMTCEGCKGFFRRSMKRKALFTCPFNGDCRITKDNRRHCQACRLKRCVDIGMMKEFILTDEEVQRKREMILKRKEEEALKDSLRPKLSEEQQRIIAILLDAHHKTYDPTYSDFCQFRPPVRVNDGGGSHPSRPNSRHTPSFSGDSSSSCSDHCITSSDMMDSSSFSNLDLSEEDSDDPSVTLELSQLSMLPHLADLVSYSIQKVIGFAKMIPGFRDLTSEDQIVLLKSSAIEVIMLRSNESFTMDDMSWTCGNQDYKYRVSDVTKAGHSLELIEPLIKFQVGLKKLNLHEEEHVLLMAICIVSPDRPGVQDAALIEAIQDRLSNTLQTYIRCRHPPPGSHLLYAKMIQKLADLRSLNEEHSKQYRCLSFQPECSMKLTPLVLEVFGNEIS

Assay [9] concerns the target Thyroid hormone receptor beta (Homo sapiens) (UniProt P10828). The experiment in a line: qHTS assay for small molecule agonists of thyroid hormone receptor beta signaling (AID 588545; calls by dose curve). The essentials: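 HEK 293 TR-UAS-bla; agonist mode; 18 hrs, 37 C; CCF4, ex 405/em 460 and 530 nm; norm. T3 10 nM = 100%, DMSO = 0%; Hill fit → EC50, efficacy.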
The target is the same in assay [10]. The experiment in a line: qHTS assay for small molecule antagonists of thyroid hormone receptor beta signaling (AID 588547; active = well fitted inhibition curve with a large enough effect in the signal ratio, with a control signal flat, not every such curve was filed as active; the % refers to the signal ratio;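 also: cells stimulated with 0.4 nM T3 agonist during compound exposure; series mostly up to about 77 µM; % is scaled to controls: 0 for no effect and ±100 for the full control effect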). As to conditions: TR-UAS-bla HEK293, beta-lactamase ratio, antagonist mode, 18 h. The essentials: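 Inhibition of T3-driven (0.4nM final) beta-lactamase reporter activity was measured over 0.59 nM to 92 uM compound after 18 h at 37 C. The cells were GripTite HEK293 TR-UAS-bla in charcoal/dextran-stripped serum, with CCF4 ratio read-out and IC50 from Hill fits.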

A short description of assay [11]: qHTS assay for small molecule antagonists of retinoid X receptor alpha signaling (AID 588546; active = well fitted inhibition curve with a large enough effect in the signal ratio, with a control signal flat, not every such curve was filed as active; the % refers to the signal ratio;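 also: cells stimulated with 9-cis-retinoic acid as agonist; % is scaled to controls: 0 for no effect and ±100 for the full control effect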). As to conditions: HEK293T RXRa-UAS-bla, beta-lactamase ratio, antagonist mode; measured here: W530 green channel, cytotoxicity proxy. The method in brief:
(§1)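 Beta-lactamase reporter inhibition, read as CCF4 fluorescence ratio (ex 405, em 460/530 nm) after 2 h at RT. HEK293T UAS-bla cells, 2500/well, were stimulated with 9-cis-RA at 500 or 100 nM final alongside test compound for 18 h at 37 C.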

Assay [12] deals with Retinoic acid receptor RXR-alpha (Homo sapiens) (UniProt P19793). The description is as above. As to conditions: HEK293T RXRa-UAS-bla, beta-lactamase ratio, antagonist mode. The method in brief:
as §1

For assay [13], the target named is Vitamin D3 receptor (Homo sapiens) (UniProt P11473). The assay can be described thus: qHTS assay for small molecule agonists of vitamin D receptor signaling (AID 588543; calls by dose curve;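 also: 0% = DMSO basal and 100% = reference agonist control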). The method in brief: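 Measured: β-lactamase reporter activity (CCF4, 405 nm excitation, 460/530 nm emission) in HEK293T VDR-UAS-bla cells after 16 h compound exposure at 37 °C. Normalization against 50 nM 1α,25-dihydroxyvitamin D3 and DMSO; Hill-fit EC50.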

Glucagon-like peptide 1 receptor (Homo sapiens), sequence (P43220 whole entry, looked up): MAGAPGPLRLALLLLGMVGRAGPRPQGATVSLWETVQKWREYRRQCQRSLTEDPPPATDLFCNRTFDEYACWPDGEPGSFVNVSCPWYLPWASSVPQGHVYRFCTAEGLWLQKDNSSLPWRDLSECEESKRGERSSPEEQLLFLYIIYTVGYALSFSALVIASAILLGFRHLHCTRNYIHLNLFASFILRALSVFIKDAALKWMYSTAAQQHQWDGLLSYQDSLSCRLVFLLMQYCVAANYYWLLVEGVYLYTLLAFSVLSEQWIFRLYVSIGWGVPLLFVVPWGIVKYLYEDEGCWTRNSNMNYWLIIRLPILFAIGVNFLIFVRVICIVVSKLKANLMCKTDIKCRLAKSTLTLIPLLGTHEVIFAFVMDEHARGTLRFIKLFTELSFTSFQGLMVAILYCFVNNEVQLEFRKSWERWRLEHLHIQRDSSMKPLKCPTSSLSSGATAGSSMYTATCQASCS
Glutaminase kidney isoform, mitochondrial (Homo sapiens), sequence (O94925 whole entry, looked up, canonical isoform): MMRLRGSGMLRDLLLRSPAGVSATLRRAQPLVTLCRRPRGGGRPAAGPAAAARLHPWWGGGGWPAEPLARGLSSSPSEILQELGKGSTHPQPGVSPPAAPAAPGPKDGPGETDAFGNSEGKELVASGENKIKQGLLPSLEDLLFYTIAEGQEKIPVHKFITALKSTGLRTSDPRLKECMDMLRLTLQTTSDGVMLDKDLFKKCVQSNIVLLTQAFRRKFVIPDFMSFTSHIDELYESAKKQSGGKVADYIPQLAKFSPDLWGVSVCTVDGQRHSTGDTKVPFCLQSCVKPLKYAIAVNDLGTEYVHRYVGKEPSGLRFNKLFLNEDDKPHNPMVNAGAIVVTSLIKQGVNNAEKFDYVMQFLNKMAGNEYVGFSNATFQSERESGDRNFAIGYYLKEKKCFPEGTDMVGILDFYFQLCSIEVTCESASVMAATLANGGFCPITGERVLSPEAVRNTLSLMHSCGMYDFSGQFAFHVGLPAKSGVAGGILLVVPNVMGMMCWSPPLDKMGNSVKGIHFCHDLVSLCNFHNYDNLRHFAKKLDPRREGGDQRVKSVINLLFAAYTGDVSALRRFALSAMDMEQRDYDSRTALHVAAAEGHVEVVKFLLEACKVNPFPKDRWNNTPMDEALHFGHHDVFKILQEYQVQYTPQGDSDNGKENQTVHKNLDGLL
Voltage-gated inwardly rectifying potassium channel KCNH2 (Homo sapiens), sequence (Q12809 whole entry, looked up): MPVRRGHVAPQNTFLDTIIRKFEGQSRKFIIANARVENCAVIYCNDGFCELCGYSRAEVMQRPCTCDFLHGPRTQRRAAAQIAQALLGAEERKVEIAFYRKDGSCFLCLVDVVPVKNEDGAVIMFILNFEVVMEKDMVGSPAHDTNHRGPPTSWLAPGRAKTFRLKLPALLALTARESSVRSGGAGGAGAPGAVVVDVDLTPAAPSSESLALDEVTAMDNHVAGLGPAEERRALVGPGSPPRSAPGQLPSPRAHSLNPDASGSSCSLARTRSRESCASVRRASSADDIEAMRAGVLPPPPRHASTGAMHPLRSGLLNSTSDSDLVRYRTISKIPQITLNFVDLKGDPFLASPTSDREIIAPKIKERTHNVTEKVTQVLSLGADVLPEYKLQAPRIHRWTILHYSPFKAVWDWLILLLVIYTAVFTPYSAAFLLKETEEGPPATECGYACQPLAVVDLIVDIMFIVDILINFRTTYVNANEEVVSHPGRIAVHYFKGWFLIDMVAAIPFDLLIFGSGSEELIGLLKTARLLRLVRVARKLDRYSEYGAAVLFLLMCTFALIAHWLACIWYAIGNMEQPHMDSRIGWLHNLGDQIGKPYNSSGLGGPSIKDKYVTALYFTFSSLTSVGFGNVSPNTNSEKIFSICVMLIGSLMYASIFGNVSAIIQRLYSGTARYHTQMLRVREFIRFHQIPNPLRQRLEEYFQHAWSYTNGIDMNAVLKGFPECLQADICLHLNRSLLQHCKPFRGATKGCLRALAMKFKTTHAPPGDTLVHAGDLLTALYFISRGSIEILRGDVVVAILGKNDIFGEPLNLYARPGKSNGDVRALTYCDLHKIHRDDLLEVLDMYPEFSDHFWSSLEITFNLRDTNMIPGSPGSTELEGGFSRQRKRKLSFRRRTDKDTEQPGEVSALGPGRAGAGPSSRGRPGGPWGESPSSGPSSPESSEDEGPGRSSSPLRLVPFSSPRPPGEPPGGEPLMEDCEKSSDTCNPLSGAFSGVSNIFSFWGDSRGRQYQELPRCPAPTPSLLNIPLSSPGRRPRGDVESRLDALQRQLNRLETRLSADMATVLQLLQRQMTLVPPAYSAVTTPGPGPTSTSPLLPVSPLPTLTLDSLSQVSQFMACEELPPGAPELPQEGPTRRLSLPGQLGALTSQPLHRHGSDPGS
Thyroid hormone receptor beta (Homo sapiens), sequence (P10828 whole entry, looked up): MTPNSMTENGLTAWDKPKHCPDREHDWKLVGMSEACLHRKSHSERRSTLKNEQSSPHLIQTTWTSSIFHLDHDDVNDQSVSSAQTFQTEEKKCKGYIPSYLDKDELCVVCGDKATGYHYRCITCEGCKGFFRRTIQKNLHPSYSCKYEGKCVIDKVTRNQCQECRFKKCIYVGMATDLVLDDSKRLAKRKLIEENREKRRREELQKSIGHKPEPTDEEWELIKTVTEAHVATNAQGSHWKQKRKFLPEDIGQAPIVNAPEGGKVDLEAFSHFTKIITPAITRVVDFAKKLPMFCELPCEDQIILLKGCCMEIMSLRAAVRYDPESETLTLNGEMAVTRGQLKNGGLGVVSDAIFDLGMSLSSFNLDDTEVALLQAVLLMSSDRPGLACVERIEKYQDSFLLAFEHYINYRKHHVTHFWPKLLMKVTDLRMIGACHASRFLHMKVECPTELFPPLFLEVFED
Retinoic acid receptor RXR-alpha (Homo sapiens), sequence (P19793 whole entry, looked up): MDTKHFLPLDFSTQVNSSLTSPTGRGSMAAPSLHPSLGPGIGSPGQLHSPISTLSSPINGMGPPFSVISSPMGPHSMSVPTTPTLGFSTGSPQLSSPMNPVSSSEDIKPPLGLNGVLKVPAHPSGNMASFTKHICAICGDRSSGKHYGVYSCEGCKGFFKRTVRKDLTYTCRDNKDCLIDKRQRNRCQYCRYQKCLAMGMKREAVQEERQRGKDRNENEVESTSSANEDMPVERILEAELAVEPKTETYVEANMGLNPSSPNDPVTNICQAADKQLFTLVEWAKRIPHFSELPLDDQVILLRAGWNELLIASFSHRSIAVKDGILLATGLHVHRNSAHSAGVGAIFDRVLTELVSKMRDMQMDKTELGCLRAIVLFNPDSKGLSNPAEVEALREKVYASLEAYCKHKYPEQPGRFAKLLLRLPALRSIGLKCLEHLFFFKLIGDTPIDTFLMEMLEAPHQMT

In the case of `OC[C@H]1NC[C@@H](O)[C@@H]1O`, the Potency entry in assay [1], in [2], in assay [3], in assay [4], in assay [5] and in [6] was “inactive” each time.
Take `O=C(c1ccc2c(c1)OCCO2)N1CCCCC1`: the Potency result in assay [1], in assay [2], in [3], in [4], in [5] and in assay [6] was “inactive” throughout.
In the case of `CC1=C(/C=C/C(C)=C/C=C/C(C)=C\C(=O)O)C(C)(C)CCC1`, the Potency result in assay [7], in [3], in assay [5] and in assay [6] was “inactive” each time. The result in [8] and in assay [9] was inactive. Moreover, the activity change % (negative = inhibition) in assay [10] was 9.82% (inactive).
`O=C(O)c1ccccc1Nc1ccccc1`: the Potency entry in assay [1], in assay [2], in assay [3], in assay [4], in assay [5] and in assay [6] was “inactive” each time.
With `CC(=O)NNC(=O)N1Cc2ccccc2Oc2ccc(Cl)cc21`, the Potency entry in assay [1], in assay [2], in [3] and in [4] was “inactive” in each case.
Regarding `N[C@@H](CCCC(=O)O)C(=O)O`, the Potency entry in assay [1], in [2], in assay [3], in assay [4], in assay [5] and in assay [6] was “inactive” in each case.
As to `NC(=O)c1cc[n+](CC2=C(C(=O)O)N3C(=O)[C@@H](NC(=O)[C@@H](c4ccccc4)S(=O)(=O)[O-])[C@H]3SC2)cc1`, the Potency result in assay [1], in assay [2], in [3], in assay [4], in assay [5] and in assay [6] was “inactive” each time.
As for `Nc1nc2ccc(Cl)cc2c2nc(-c3ccco3)nn12`, the Potency entry in assay [1], in assay [2], in [3], in assay [4] and in assay [6] was “inactive” each time. Moreover, the Potency in [5] is 1460 nM (active).
With `COc1ccc(NC(=O)c2ccc(-c3ccc(-c4noc(C)n4)cc3C)cc2)cc1N1CCN(C)CC1`, the Potency in [1] is 3550 nM (active). The Potency entry in assay [2], in assay [3], in [4], in assay [5] and in assay [6] was “inactive” each time.
Regarding `COC(=O)C(C)(N)Cc1ccc(O)cc1` (stereo not given), the Potency entry in [1], in [2], in [3], in [4], in assay [5] and in [6] was “inactive” in each case.
Take `CC1C(=O)N(C)C(=O)c2nc[nH]c21` (stereo not given): the Potency result in assay [1], in assay [2], in assay [3], in assay [4], in assay [5] and in assay [6] was “inactive” each time.
Consider `CCCCCCCCCCCCCCSCC(=O)O`, for which the compound was called inactive in [9]. The max response in assay [11] is 10.4%; in [12], 5.79% (inactive). The activity change % (negative = inhibition) in assay [10] was -24.7% (inactive). Besides, the Potency entry in assay [1], in [3], in assay [5] and in assay [6] was “inactive” in each case.
Consider `CC(C)[C@H](NC(=O)OCc1ccccc1)C(=O)N[C@H](C=O)Cc1ccccc1` (Cbz-Val-Phe-aldehyde), for which the Potency entry in [1], in assay [2], in [3], in assay [4], in assay [5] and in assay [6] was “inactive” throughout.
For the compound `O=C1NC(=O)c2cc(Nc3ccccc3)c(Nc3ccccc3)cc21`, the Potency is 12600 nM (active) in assay [1] and 2510 nM (active) in [2]. Also, the Potency entry in [3], in assay [4], in [5] and in [6] was “inactive” throughout.
`CC[C@@H]1Cc2cc(O)ccc2C2=C1c1ccc(O)cc1C[C@H]2CC`: in assay [13], the call was inactive. The Potency in assay [2] was 794 nM (active). The Potency entry in assay [3], in assay [4] and in assay [5] was “inactive” each time.
